Data on 48 compounds can be found in PubChem BioAssay AID504332 (National Center for Advancing Translational Sciences (NCATS), 2011).

Out of some 350,000 compounds screened, about 31,000 (8.9%) were called active. About 15% were inconclusive and are not listed. The sample as a whole holds a higher share of actives than the screen did. Values without a mark were called inactive. The call rests on the fitted dose curve; in most records, active means well fitted inhibition curve with a large enough effect; inconclusive means small, poorly fitted or top-dose-only effect; inactive means no such curve, though single readings can be large or run the other way.
On the % scale 0 is the no-effect control and ±100 the full control effect; potency means the concentration at half of the fitted maximal effect.

Chain of Histone-lysine N-methyltransferase EHMT2 (Homo sapiens) (Q96KQ7 913-1193 limits assumed): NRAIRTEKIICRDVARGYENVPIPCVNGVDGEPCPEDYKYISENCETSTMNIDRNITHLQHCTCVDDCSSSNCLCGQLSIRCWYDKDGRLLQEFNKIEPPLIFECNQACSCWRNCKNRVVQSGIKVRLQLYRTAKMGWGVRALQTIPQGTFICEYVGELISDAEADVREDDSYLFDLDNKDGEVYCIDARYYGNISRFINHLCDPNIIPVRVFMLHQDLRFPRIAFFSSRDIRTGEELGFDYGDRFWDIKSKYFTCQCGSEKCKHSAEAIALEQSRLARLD

This assay addresses Histone-lysine N-methyltransferase EHMT2 (Homo sapiens) (UniProt Q96KQ7). Description: qHTS Assay for Inhibitors of Histone Lysine Methyltransferase G9a. Further: nearly all actives have a fitted effect of over 75% in size. The note with it: G9a H3K9 monomethylation, AlphaScreen, 2 h; series mostly up to 102 µM; activity, negative = inhibition: at the top concentration. The text has this: Methylated lysines, on the N-terminal tails of histone proteins serve as epigenetic markers to recruit factors that can then modify local chromatin structure to lead to functional consequences. G9a and other members of the SUV39 family of the SET domain-containing superfamily of histone lysine methyltransferases (HMT) have been identified to specifically methylate Lys9 of histone H3 (H3K9). G9a catalyzes the mono- and di-methylation of H3K9 in mammalian euchromatic regions, where the resulting H3K9me2 is indicative of transcriptional repression. […] The inhibition of G9a will result in transcriptional activation and work synergistically with DNA methyltransferase and histone deacetylase inhibitors, to kill cancer cells. This qHTS assay for identification of G9a inhibitors is a chemiluminescence based AlphaScreen (PerkinElmer). Methylation of biotinylated-histone peptide is measured through specific antibody-based detection, in conjunction with streptavidin-coated donor and anti-IgG antibody-coated acceptor beads. The method is particularly well suited for detection of inhibitors acting by the desired histone peptide competitive mechanism and is applicable to testing other HMTs. Although AlphaScreen has significant advantages with its utility in a variety of epigenetic target assays, the primary screening data provided in this deposition should be used with caution due to the prevalence of screening artifacts. An AlphaScreen counterscreen is highly recommended to be run against any putative actives to eliminate non specific artifacts. Alternatively, one can use other AlphaScreen assays in PubChem to filter out promiscuous hits. Quinn et al. A chemiluminescence-based method for identification of histone lysine methyltransferase inhibitors. Mol Biosyst 6(5): 782-8. 2010. PMID: 20567762 [2] Baell,Holloway. New substructure filters for removal of pan assay interference compounds (PAINS) from screening libraries and for their exclusion in bioassays. J Med Chem. 53(7):2719-40. 2010. PMID: 20131845 NIH Molecular Libraries Probe Production Network [MLPCN] NIH Chemical Genomics Center [NCGC] Structural Genomics Consortium (SGC) NIH Grant: 5U54 MH084681-02
To each well of a 1,536w plate, 2ul of HMT enzyme (final 20nM) were added, using a nanoliter dispenser. The G9a- and GLP-inhibitor BIX-01294 (CID: 25150857) are used as an intraplate control, with a 16-point titration in duplicate. A Kalypsys pin-tool transferred 23nl of library compound solution in DMSO to each well. Following a 15 min incubation of enzyme with compounds at room temperature, 1ul mixture of b-H3K9 peptide substrate (final 500nM) and SAM cofactor (final 20uM) were added. Reactions were allowed to proceed at room temperature for 2 hours. Methylated b-H3K9 peptide product was detected with 0.5 ug/mL rabbit polyclonal anti-monomethyl histone H3K9 antibody (Abcam Inc., Cambridge, MA) and 20 ug/mL each streptavidin-coated donor and anti-rabbit IgG acceptor AlphaScreen beads. Antibody and beads were added in a 1ul dispense, for a final volume of 4ul, and plates were incubated, protected from the light, for 10 min at room temperature. Microplates were then read on an EnVision multilabel plate reader using the 1,536 plate HTS AlphaScreen aperture (excitation time 80 ms, measurement time 240 ms).
Consider `CC(=NCC1CCCO1)c1c(O)n(-c2ccccc2)c(=O)[nH]c1=O` (stereo not drawn), for which the activity, negative = inhibition result was “inactive”.

Take `O=C1/C(=C\c2ccc3c(c2)OCO3)N2CCC1CC2`: the “activity, negative = inhibition” value is 2.58% [at 59 µM]. Turning to `CCOc1ccc(-c2cc(C)[n+](CCN(CC)CC)c(-c3ccc(OCC)cc3)c2)cc1`, the “activity, negative = inhibition” value was 9.19% [at 59 µM]. Consider `CN(C)S(=O)(=O)c1cc(C(=O)N2CCC(C(=O)O)(c3ccccc3)CC2)ccc1Cl`, for which the “activity, negative = inhibition” value was 8.28%. With `Cc1cccc(-n2c(O)c(C=NC34CN5CN(CN(C5)C3)C4)c(=O)[nH]c2=O)c1`, the Potency is 50.1 µM (active). For the compound `Fc1ccc(C2N3CCCN23)cc1` (stereo not drawn), the “activity, negative = inhibition” value was -3.98%. For `O=C(C1CCN(CC2CCCCC2)CC1)N1CCCC1`, the Potency is 8.91 µM (active).

As for `CCc1cccc2c(C#N)cn(CC(=O)N3CCOCC3)c12`, the activity, negative = inhibition is 15.5% [at 12.7 µM]. As for `CC(C)C(N)C(=O)OCCOCn1cnc2c(=O)[nH]c(N)nc21` (stereo not drawn), the activity, negative = inhibition is -19.5% [at 2.33 µM]. Consider `CC(=NCc1ccc2c(c1)OCO2)c1c(O)[nH]c(=O)[nH]c1=O`, for which the activity, negative = inhibition is -21.4% [at 12.7 µM]. `Cn1cc(C(=O)OCC(=O)N2CCCC2)c2ccccc21`: the “activity, negative = inhibition” value is 17.1% [at 12.7 µM].

For `CN(C)[C@@H]1C(=O)C(C(N)=O)=C(O)[C@@]2(O)C(=O)C3=C(O)c4c(O)cccc4[C@@](C)(O)C3CC12` (stereo partly drawn), the Potency was 22.4 µM (active).

With `O=C(CN1CCCCC1)Nc1ccc(Br)cc1C(=O)c1ccccc1Cl`, the “activity, negative = inhibition” value is 8.1%. `CCCCCn1c(=O)c(C(=O)NCc2ccccn2)c(O)c2ccccc21`: the activity, negative = inhibition was 106% [at 59 µM].

As for `COC(=O)C1=C(c2ccc(F)cc2OCc2ccccc2)C[C@@H]2CC[C@H]1N2C(=O)NCc1ccc(Cl)cc1`, the “activity, negative = inhibition” value is 8.03% [at 2.33 µM]. Same read-out and setting: in the case of `CCC1(C)CC(=O)NC1=O` (stereo not drawn) it was 28.2% [at 12.7 µM]. With `CNC(=O)O/N=C(\N)Cc1csc2ccccc12`, the “activity, negative = inhibition” value is 20.1% [at 59 µM]. On to `CCOc1cc(N2CCOCC2)c(OCC)cc1NC(=O)C1=NN(c2cccc(C)c2)C(=O)CC1`, for which the Potency is 11.2 µM (active). With `Cc1cc(-c2n[nH]c(=S)n2-c2ccc(C)c(C)c2)no1`, the Potency was 2.51 µM (active). Regarding `CCOP(=S)(OCC)C(O)CCCCCn1c(=O)c(F)cn(C2CCCO2)c1=O` (stereo not drawn), the “activity, negative = inhibition” value was 6.51% [at 0.501 µM]. Regarding `Cc1ccc(P(=S)(c2ccc(C)o2)N2CCOCC2)o1`, the “activity, negative = inhibition” value was -35.9% [at 12.7 µM]. Take `Cc1nc2ccc(N3CCN(C)CC3)cc2nc1C`: the “activity, negative = inhibition” value was 14.8%.

For `CC(=O)N1CN2CN(C(C)=O)CC(C(=O)c3ccc(Br)cc3)(C2)C1`, the activity, negative = inhibition was 9.55% [at 59 µM]. With `O=C(NC(=S)N1C[C@H]2C[C@H](C1)c1cccc(=O)n1C2)c1ccc(F)cc1`, the Potency is 35.5 µM (active). Take `CN(C)C(=O)Oc1ccc2c(c1)O/C(=C\c1ccccc1)C2=O`: the “activity, negative = inhibition” value is -35.3%.

Take `COc1ccc(Br)cc1CNCCc1cccc(Cl)c1`: the Potency is 20 µM (active). As for `CCOC(=O)c1c(N)n(CCN2CCOCC2)c2nc3ccccc3nc12`, the “activity, negative = inhibition” value was 0.945%. For `O=C(NCC(c1cccnc1)N1CCN(c2ccccc2)CC1)Oc1ccccc1` (stereo not drawn), the activity, negative = inhibition result is “inactive”. For `C=CCN1C(=O)C2(C(C(=O)OCC)=C(N)Oc3c2c(=O)oc2ccccc32)c2ccccc21` (stereo not drawn), the “activity, negative = inhibition” value was 10.8% [at 59 µM]. As for `COc1cc2c(cc1OC)[C@@H]1C(=O)c3ccc(O)c(CC=C(C)C)c3OC1CO2` (stereo partly drawn), the “activity, negative = inhibition” value is -32.8% [at 2.33 µM]. As to `O=C(Nc1cccc(OC(=O)N2CCCCC2)c1)N1CCOCC1`, the “activity, negative = inhibition” value was 47.6%. Consider `NC(=O)Nc1cccc(C(F)(F)F)c1`, for which the activity, negative = inhibition is 2.76% [at 59 µM].

Take `CC(=O)OC1C2CCC3C1(CC(O)[C@@]1(O)[C@@H](CC(O)C1(C)C)[C@]3(C)O)C[C@@]2(C)O` (stereo partly drawn): the activity, negative = inhibition is -31.5% [at 2.33 µM].

For the compound `CCC(=NCCCO)c1c(O)n(-c2ccc(OC)cc2)c(=O)[nH]c1=O`, the “activity, negative = inhibition” value is 2.36%. `CCCCCCN=C(CC)c1c(O)n(CCCC)c(=O)[nH]c1=O`: the activity, negative = inhibition was -24.6% [at 12.7 µM]. Still for that read-out and setting: in the case of `CN1CCN(C(=O)COc2ccc(C(C)(C)C)cc2Br)CC1` it was -8.26%; in that of `Cc1cc(C)cc(NC(=S)NC2CC3CCCC(C2)N3Cc2cccs2)c1` (stereo not drawn), -45.2% [at 59 µM]; in that of `c1ccc(CN2CC[C@@]3(CCCNC3)C2)cc1`, -24.8% [at 12.7 µM]. `CC(C)Nc1nc(Cl)nc(NC(C)C)n1`: the “activity, negative = inhibition” value is -2.82% [at 59 µM]. As for `CCCCCCCCc1[se]c2ccccc2c1Br`, the “activity, negative = inhibition” value was 23.6%. Consider `CCN(CC)C(=O)c1ccc(NC(=O)c2sccc2-c2ccccc2)cc1`, for which the “activity, negative = inhibition” value was -8.18%. `CCNC[C@H](O)c1cccc(O)c1`: the activity, negative = inhibition was 5.63% [at 21.5 µM]. For the compound `Nc1ccc([N+](=O)[O-])cc1`, the “activity, negative = inhibition” value is 6.3% [at 0.501 µM]. Still for that read-out and setting: for `c1csc(CN2CCCC3(CCNCC3)C2)n1` the value was 7.82% [at 12.7 µM].

As to `CC(=O)c1ccc(-c2ccc(Cn3c(C)nc4cc(N)c(C)nc43)cc2)cc1`, the Potency was 15.8 µM (active). As to `O=C(c1cc(S(=O)(=O)N2CCOCC2)ccc1F)N1CCC2(CC1)OCCO2`, the “activity, negative = inhibition” value is -11% [at 12.7 µM].

Take `CCC(C)C(=O)O[C@@H]1C[C@@]2(C)C(c3ccoc3)OC(=O)CC23OC2(C)O[C@@]14[C@@]1(C)C(CC(=O)OC)C5(C)CC1(O)C(O)(C5OC(=O)C1(C)OC1C)C(OC(C)=O)[C@@]34O2` (stereo partly drawn): the activity, negative = inhibition is -36.9% [at 2.33 µM].

For the compound `Cn1c(O)c(C=NCCN2CCNCC2)c(=O)n(C)c1=O`, the activity, negative = inhibition is -6.35% [at 59 µM].
